FBW7 activator: activators of human E3 ligase FBW7. normalized activity (activation), % at 26.1 µM. AID 1259310. 0.13% of 650,000 active. AlphaScreen FBW7–phospho-cyclin E peptide binding, activator screen; in the data active = normalized activity above about 1.9%;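 note: purified mutant Fbw7 with reduced substrate affinity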
TEAD-YAP inh: TEAD-YAP interaction inhibition; HEK-TIYL cells, TEAD-Gal4/YAP UAS-luciferase luminescence; inhibition, % at 9.12 µM; 1.4% of 640,000 active; AID 1259422; in the data active = inhibition above about 32%
MITF inh: blocks human microphthalmia-associated transcription factor | O75030 | AlphaScreen MITF homodimerization, bead proximity signal | inhibition, % at 2.6 µM | 0.91% of 650,000 active | AID 1259374; in the data active = inhibition above about 50%
GPR151 ag: activators of human GPR151 | Q8TDV0 | activation, % at 11.2 µM | 1% of 650,000 active | PathHunter beta-arrestin GPR151 cells, luminescence; in the data active = activation above about 4.9%
GPR151 confirm: human GPR151 activation, confirmation screen | shares compounds with GPR151 ag | GPR151 PathHunter beta-arrestin cells, luminescence, 90 min; % of EA-reagent control over plate median | activation, % at 11.2 µM | 6,700 tested, under 10 active;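 active = mean percent activation across replicates above the confirmation screen cutoff of 4.91%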
GPR119 counter: GPR119 activation, counter-screen for GPR151 activators. GPR119 PathHunter beta-arrestin cells, luminescence, 90 min; 0 = compound-well median, 100 = enzyme-acceptor control. activation, % at 11.2 µM. 0.3% of 6,700 active. shares compounds with GPR151 ag;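 active = mean percent activation in the counterscreen above 29.09%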;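 note: counterscreen on off-target GPR119 to flag nonselective hits from the GPR151 activator screen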
Target sequence (Q8TDV5 whole entry, looked up): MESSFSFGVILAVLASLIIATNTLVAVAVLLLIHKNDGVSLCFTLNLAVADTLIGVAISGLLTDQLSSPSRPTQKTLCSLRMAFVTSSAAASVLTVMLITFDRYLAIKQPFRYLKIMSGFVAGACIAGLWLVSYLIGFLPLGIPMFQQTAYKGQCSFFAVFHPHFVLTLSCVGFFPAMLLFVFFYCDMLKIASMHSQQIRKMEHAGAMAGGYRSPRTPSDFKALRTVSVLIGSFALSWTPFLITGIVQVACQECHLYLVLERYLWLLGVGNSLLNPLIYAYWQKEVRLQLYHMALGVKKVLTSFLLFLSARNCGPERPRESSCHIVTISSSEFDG
Of the large screens only hits and unclear results are named; the others gave an inactive call (follow-up assays come after a bar, where shown); ! = not confirmed by another sample. Sampled rows, rich in hits. Any-hit rate of the full collection: about 3.5%.

CCC1CN(CCC(=O)NCCc2nc3ccccc3[nH]2)Cc2cc(OC)ccc2O1 (configuration not stated)	GPR151 ag 7.0 | GPR151 confirm inactive | GPR119 counter inactive
CCOc1ccc(CNC(=O)Cn2ncc3c(=O)oc4ccccc4c32)cc1	none
N#Cc1cc(C(=O)c2cc(F)ccc2O)cn(C2CC2)c1=O	GPR151 ag 5.9 | GPR151 confirm inactive | GPR119 counter inactive
O=C(NCc1ccco1)c1cc2nc(-c3ccc(F)cc3)cc(C(F)(F)F)n2n1	none
Cc1ncc2c(c1O)COC(C)OC2 (configuration not stated)	none
COc1cc(CN2CCC3(C=Cc4ccccc43)CC2)cc2c1OCO2	none (no result: FBW7 activator, TEAD-YAP inh, MITF inh)
COC(=O)C(C(=O)OC)C(Nc1ccc(Br)cc1)c1ccccc1 (configuration not stated)	none
COc1ccccc1Nc1c2c(nc3ccc(NC(=O)CN4CCOCC4)cc13)CCCC2	none
Nc1nc(NCc2cccc(C(F)(F)F)c2)cc(Nc2nccc3ccccc23)n1	none
CCCCC[C@H](O)/C=C/C1=C(C/C=C\CCCC(=O)O)C(=O)CC1	GPR151 ag 9.3 (no result: FBW7 activator, TEAD-YAP inh) | GPR151 confirm inactive | GPR119 counter inactive
COc1ccccc1-n1nc(C(=O)NCCN2CCOCC2)c2ccccc2c1=O	none
CC(C)N(CCNC(=O)c1cccc(-c2ccc3c(ccn3C)c2)n1)C(C)C	FBW7 activator 2.2, GPR151 ag 12 | GPR151 confirm inactive | GPR119 counter inactive
COCCn1c(SCC(=O)N2CC(=O)Nc3ccccc32)nnc1-c1ccoc1C	GPR151 ag 7.6 | GPR151 confirm inactive | GPR119 counter inactive
OCCCNc1nccn2c(-c3ccc4ccccc4c3)cnc12	none
COc1ccc(CCNCC(=O)N2c3ccccc3C(C)CC2(C)C)cc1 (configuration not stated)	none
COCCNCCOc1ccc(C)cc1C	GPR151 ag 8.1 | GPR151 confirm inactive | GPR119 counter inactive
COc1ccc(S(=O)(=O)NCC2CCCN(Cc3ccncc3)C2)cc1 (configuration not stated)	none
COc1cccc(-n2c(SCC(=O)N3CCc4ccccc43)nnc2-c2ccncc2)c1	GPR151 ag 6.4 | GPR151 confirm inactive | GPR119 counter inactive
COc1ccc(CCNc2cc(N3CCCC3CO)ncn2)cc1 (configuration not stated)	GPR151 ag 14 | GPR151 confirm inactive | GPR119 counter inactive
Cc1ccnc(SCc2cc(=O)c(OC(=O)c3cc(Cl)ccc3[N+](=O)[O-])co2)n1	GPR151 ag 14.0 | GPR151 confirm inactive | GPR119 counter inactive
COC(=O)C1=C(C)N(C)C(=O)NC1c1ccc(C(=O)OC)cc1 (configuration not stated)	none
COCCOC(=O)c1c(N)sc(C(N)=O)c1C	GPR151 ag 8.5 | GPR151 confirm inactive | GPR119 counter inactive
COc1cccc(/C=C/C(=O)Nc2ccc3nc(N4CCCCC4)cc(C)c3c2)c1OC	GPR151 ag 5.4 | GPR151 confirm inactive | GPR119 counter inactive
CC(C)C[C@@H]1NC(=O)[C@@H]2C[C@H](NC(=O)Nc3cccc(C(F)(F)F)c3)CN2C1=O	GPR151 ag 12 | GPR151 confirm inactive | GPR119 counter inactive
O=C(Nc1sc2c(c1C(=O)N1CCCCC1)CCCCC2)c1ccccc1	none
COC(=O)c1cc(NC(=O)CSc2nc(C)cc(=O)[nH]2)ccc1Cl	none
C=CCNC(=O)C(C)N(c1ccccc1)S(C)(=O)=O (configuration not stated)	GPR151 ag 8.2 | GPR151 confirm inactive | GPR119 counter inactive
O=S(=O)(c1ccc(F)cc1)N1CCc2ccccc21	none
Cc1cc(C(=O)Nc2cccc(NC(=O)c3ccccc3)c2)ccc1[N+](=O)[O-]	GPR151 ag 6.3 | GPR151 confirm inactive | GPR119 counter inactive
CCC(NC(=O)Cn1nnnc1CN1CCC(C)CC1)c1ccc(F)cc1 (configuration not stated)	GPR151 ag 5.6 | GPR151 confirm inactive | GPR119 counter inactive
O=C(Nc1ccc(Oc2ccccc2)cc1)Nc1cccc([N+](=O)[O-])c1	GPR151 ag 7.0 | GPR151 confirm inactive | GPR119 counter inactive
COc1cccc(CNC(=O)CCS(=O)(=O)c2ccc3c(c2)SCC(=O)N3)c1	GPR151 ag 11 | GPR151 confirm inactive | GPR119 counter inactive
COc1ccc(NC(=O)CCCN(C)S(=O)(=O)c2ccc(Cl)cc2)cc1	none
Cc1ccc2cc3c(nc2n1)CCN(CC(O)c1ccc(F)cc1)C3 (configuration not stated)	none
CC(=O)Nc1ccc(NC(=S)NC(=O)c2ccccc2[N+](=O)[O-])cc1	GPR151 ag 6.4 | GPR151 confirm inactive | GPR119 counter inactive
Cc1ccc2cc(NC(=O)c3ccccc3C(=O)O)ccc2n1	none
CC1(CC(=O)N/N=C/c2cccc(OC3CSC3)c2)OCCO1	GPR151 ag 5.9 | GPR151 confirm inactive | GPR119 counter inactive
CCOc1ccc(-n2c(C)c(C(C)=O)c3cc(OC(C)=O)ccc32)cc1	GPR151 ag 5.3 | GPR151 confirm inactive | GPR119 counter inactive
NC[C@H]1O[C@H](O[C@H]2[C@H](O)[C@@H](O[C@H]3O[C@H](CO)[C@@H](O)[C@H](N)[C@H]3O)[C@H](N)C[C@@H]2N)[C@H](N)C[C@@H]1O	GPR151 ag 24! | GPR151 confirm inactive | GPR119 counter inactive
COc1ccccc1/C=C(\NC(=O)c1ccccc1)C(=O)Nc1cccc(C(C)=O)c1	GPR151 ag 5.8 | GPR151 confirm inactive | GPR119 counter inactive
NC(=S)Nc1ccccc1OC(F)F	none
CCOc1cc(S(=O)(=O)n2ccnc2)ccc1Br	none
O=C(c1ccc(Cl)cc1)c1cc(NC(=O)c2cc(Br)cc(Br)c2O)ccc1Cl	GPR151 ag 8.2 | GPR151 confirm inactive | GPR119 counter inactive
COCCCNCCn1cnc2c(N)ncnc21	GPR151 ag 7.2 | GPR151 confirm inactive | GPR119 counter inactive
NC(=O)c1ccccc1NC(=O)/C=C/c1ccc(Cl)cc1	none
COC(=O)C1CCN(c2ccc([N+](=O)[O-])cc2[N+](=O)[O-])CC1	none
Cc1ccc(OCC(=O)n2c(SCc3ccc(F)cc3)nc3ccccc32)cc1	none
CCCSc1ncccc1C(=O)Nc1c(C)noc1C	GPR151 ag 7.4 | GPR151 confirm inactive | GPR119 counter inactive
COc1ccc(Cl)cc1C(=O)Nc1c2c(nn1-c1ccc(C)cc1C)CS(=O)(=O)C2	GPR151 ag 5.3 | GPR151 confirm inactive | GPR119 counter inactive
CCC(Sc1nc(N)c(C#N)c(-c2ccccc2)c1C#N)C(=O)Nc1cc(C)on1 (configuration not stated)	none
